Drawing on PubChem BioAssay (NCATS), this text covers Potency for 14 compounds.

The nature of assay [1]: Quantitative High-Throughput drug screen in 47 multiple myeloma cell lines against the NCATS MIPE library collection: AMO1_DSMZ cell viability assay (AID 1918927; note: nearly all actives have a fitted effect of over 30% in size; note: potency is the fitted concentration of half-maximal effect). A digest of the protocol:
(§1)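 Primary qHTS used for cherry-picking: cells at 500/well, library compounds for 48 h (37C, 5% CO2), luminescent ATP assay.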

Assay [2] in a line: Quantitative High-Throughput drug screen in 47 multiple myeloma cell lines against the NCATS MIPE library collection: KHM11_PLB cell viability assay (AID 1918962). Note: nearly all actives have a fitted effect of over 35% in size. Note: potency is the fitted concentration of half-maximal effect. A digest of the protocol:
(§2)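 Viability readout: CellTiter-Glo luminescence following 5 min room-temperature incubation with reagent. Prior exposure: 48 h, 37C, humidified 5% CO2, 500 cells per well.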

Assay [3] is described as follows: Quantitative High-Throughput drug screen in 47 multiple myeloma cell lines against the NCATS MIPE library collection: INA6_PLB cell viability assay (AID 1918965; note: potency is the fitted concentration of half-maximal effect; nearly all actives have a fitted effect of over 55% in size). A digest of the protocol: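 Approved and investigational drugs from MIPE 4.0 were added by pin tool to 500 cells per well. After 48 hours at 37C, ATP-based CellTiter-Glo luminescence indicated remaining viability.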

Assay [4] can be described thus: Quantitative High-Throughput drug screen in 47 multiple myeloma cell lines against the NCATS MIPE library collection: JJN3_DSMZ cell viability assay (AID 1918966; note: potency is the fitted concentration of half-maximal effect; nearly all actives have a fitted effect of over 50% in size). The method in brief:
as §1

Assay [5] can be described thus: Quantitative High-Throughput drug screen in 47 multiple myeloma cell lines against the NCATS MIPE library collection: H1112_PLB cell viability assay (AID 1918967; note: nearly all actives have a fitted effect of over 30% in size; note: potency is the fitted concentration of half-maximal effect). A digest of the protocol: as §1
A short description of assay [6]: Quantitative High-Throughput drug screen in 47 multiple myeloma cell lines against the NCATS MIPE library collection: EJM_DSMZ cell viability assay (AID 1918926; note: nearly all actives have a fitted effect of over 30% in size; note: potency is the fitted concentration of half-maximal effect). The method in brief:
as §1

Assay [7] is described as follows: Quantitative High-Throughput drug screen in 47 multiple myeloma cell lines against the NCATS MIPE library collection: ARP1_JJKsccF8 cell viability assay (AID 1918928; note: nearly all actives have a fitted effect of over 40% in size; note: potency is the fitted concentration of half-maximal effect). The method in brief: (§3)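 Myeloma cells, 500 per well, were exposed to MIPE 4.0 drugs by pin transfer for 48 h at 37 °C, 5% CO2. Viability was read as ATP luminescence with CellTiter-Glo, normalised to DMSO-only (100%) and medium-only (0%) wells.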

A short description of assay [8]: Quantitative High-Throughput drug screen in 47 multiple myeloma cell lines against the NCATS MIPE library collection: ARD_JJKsccE7 cell viability assay (AID 1918929; note: potency is the fitted concentration of half-maximal effect). The method in brief: as §1
Assay [9] in a line: Quantitative High-Throughput drug screen in 47 multiple myeloma cell lines against the NCATS MIPE library collection: Karpas620_DSMZ cell viability assay (AID 1918959). Note: nearly all actives have a fitted effect of over 30% in size. Note: potency is the fitted concentration of half-maximal effect. A digest of the protocol:
as §2

Assay [10] can be described thus: Quantitative High-Throughput drug screen in 47 multiple myeloma cell lines against the NCATS MIPE library collection: JIM3_ECACC cell viability assay (AID 1918963; note: nearly all actives have a fitted effect of over 35% in size; note: potency is the fitted concentration of half-maximal effect). A digest of the protocol:
as §2

A short description of assay [11]: Quantitative High-Throughput drug screen in 47 multiple myeloma cell lines against the NCATS MIPE library collection: KMM1_JCRB cell viability assay (AID 1918960). Note: nearly all actives have a fitted effect of over 30% in size. Note: potency is the fitted concentration of half-maximal effect. The method in brief: as §3
A short description of assay [12]: Quantitative High-Throughput drug screen in 47 multiple myeloma cell lines against the NCATS MIPE library collection: Delta47_JCRB cell viability assay (AID 1918925; note: nearly all actives have a fitted effect of over 45% in size; note: potency is the fitted concentration of half-maximal effect). The method in brief: as §1
The nature of assay [13]: Quantitative High-Throughput drug screen in 47 multiple myeloma cell lines against the NCATS MIPE library collection: JIM1_ECACC cell viability assay (AID 1918964). A digest of the protocol:
as §1

The structures appear in SMILES notation. Records with an inconclusive call do not appear. Active and inactive are the calls of the source. Calls come from the whole dose curve; as a rule, active = well fitted curve in the direction sought with a large enough effect; inconclusive = small, poorly fitted or top-dose-only effect, or another doubt; inactive = no such curve, though single readings can be large; an effect the other way counts as inactive or inconclusive.

In the case of `CCOC(=O)c1c(CSc2ccccc2)n(C)c2cc(Br)c(O)c(CN(C)C)c12`, the Potency in [1] was 26.4 µM (active); in assay [3], 16.6 µM (active); in assay [4], 11.8 µM (active); in [5] it was 6.62 µM (active). Further, the Potency result in assay [2] is “inactive”.
Consider `COc1cc2c(cc1OC)[C@@H]1Cc3ccc(OC)c(OC)c3CN1CC2`, for which the Potency in assay [6] is 10.5 µM (active); in assay [7] it was 13.2 µM (active); in assay [4] it was 20.9 µM (active). In addition, the Potency result in assay [8], in assay [9], in [10] and in assay [5] was “inactive” throughout.
With `Cc1cc(NC(=O)Nc2ccc(N(C)C)cc2)c2cc(F)cc(F)c2n1`, the Potency result in assay [6], in assay [1], in assay [9] and in assay [11] was “inactive” throughout.
On to `CCNC(=O)Nc1ccc(Oc2ncnc(N)c2C=NOC)cc1Cl`, for which the Potency in assay [1] was 2.96 µM (active); in assay [7], 20.9 µM (active); in [8], 5.9 µM (active); in assay [9] it was 4.69 µM (active); in assay [11] it was 4.69 µM (active); in assay [10], 9.35 µM (active). In addition, the Potency entry in assay [5] was “inactive”.
In the case of `CC(C)CN(C[C@H](O)[C@H](Cc1ccccc1)NC(=O)O[C@H]1CCOC1)S(=O)(=O)c1ccc(N)cc1`, the Potency entry in [1], in [9] and in assay [11] was “inactive” throughout. Further, the values for the Potency in assay [4] and in assay [5] were 1.87 µM (active) and 18.7 µM (active), respectively.
For the compound `CN[C@@H]1CN(c2ccc3c(=O)c(C(=O)O)cn(-c4nccs4)c3n2)C[C@@H]1OC`, the Potency in assay [12] was 5.75 µM (active); in [1], 0.812 µM (active); in assay [2], 14.4 µM (active); in assay [10], 14.4 µM (active); in [3] it was 1.44 µM (active); in assay [4], 8.12 µM (active). Also, the Potency in assay [5] was 12.9 µM (active). Besides, the Potency result in assay [8] is “inactive”.
As for `Cc1cc(OCCCS(C)(=O)=O)cc(C)c1-c1cccc(COc2ccc3c(c2)OC[C@H]3CC(=O)O)c1`, the Potency result in [6] and in [8] was “inactive” each time. The Potency in assay [9] was 5.9 µM (active); in [10] it was 14.8 µM (active); in assay [4], 11.8 µM (active); in assay [5], 20.9 µM (active).
With `CCC[C@H](Nc1nc(-c2ccc(NC(=O)NCC)c(OC)c2)ncc1C)c1cccnc1`, the Potency was 0.001 µM (active) in assay [1]; 0.0083 µM (active) in assay [7]; 0.001 µM (active) in assay [8]; 0.001 µM (active) in assay [11]; 0.001 µM (active) in assay [3]; 0.0235 µM (active) in assay [4]. For the same compound, in assay [5], the Potency was 0.0047 µM (active). Moreover, the Potency entry in assay [2] is “inactive”.
Turning to `CN1N=C(N)c2cn([C@@H]3O[C@H](COP(=O)(O)O)[C@@H](O)[C@@H]3O)c3ncnc1c23`, the Potency in [6] was 7.43 µM (active); in assay [1] it was 0.0935 µM (active); in assay [7], 0.469 µM (active); in assay [9] it was 0.0833 µM (active); in assay [2], 0.372 µM (active); in [10], 0.469 µM (active). Moreover, the Potency in assay [4] was 2.96 µM (active); in [5] it was 0.526 µM (active).
With `C=C[C@@H]1CN2CCC1C[C@@H]2C(O)c1ccnc2ccc(OC)cc12` (stereo partly drawn), the Potency result in assay [12], in assay [1], in assay [9], in assay [11], in assay [2] and in [10] was “inactive” throughout. In addition, the Potency entry in assay [13] and in assay [5] was “inactive” each time. The Potency in [4] is 16.6 µM (active).
On to `C[C@H]1COC2=C1C(=O)C(=O)c1c2ccc2c1CCCC2(C)C`, for which the Potency in assay [12] was 14.8 µM (active); in [7] it was 16.6 µM (active); in assay [10], 23.5 µM (active); in assay [3], 14.8 µM (active); in assay [4] it was 18.7 µM (active). The Potency entry in assay [8] and in assay [11] was “inactive” each time.
For the compound `Cc1ccc(NC(=O)c2cccc(N(C)C)c2)cc1NC(=O)c1ccc(O)cc1`, the Potency in assay [1] is 0.235 µM (active); in [2] it was 13.2 µM (active); in [3] it was 16.6 µM (active); in assay [4] it was 23.5 µM (active); in assay [5], 0.166 µM (active).
As for `COc1ccc2ccc(=O)oc2c1CC=C(C)C`, the Potency in [6] is 1.48 µM (active); in [1], 13.2 µM (active); in [9], 16.6 µM (active); in assay [4] it was 11.8 µM (active). In addition, the Potency entry in [10] is “inactive”.
On to `CN(C)CCOc1ccc(C(=C(CCCl)c2ccccc2)c2ccccc2)cc1`, for which the Potency in assay [6] was 18.7 µM (active); in [3] it was 4.18 µM (active); in assay [4], 23.5 µM (active). The Potency entry in assay [1], in assay [7], in [8], in assay [11], in assay [2] and in assay [13] was “inactive” in each case.
